# Results filed as inconclusive are left out. Entries that show only a call come without a potency. The source made the active and inactive calls. Calls follow the shape of the full dose curve.
# Experiment: qHTS assay for small molecule disruptors of the mitochondrial membrane potential - 5 hr assay (AID 651755); also: nearly all actives have a fitted effect of over 40% in size
# Conditions: JC-1-type ratio dye; series mostly up to 92.2 µM
# Excerpt: National Center for Advancing Translational Sciences [NCATS]
# NIH Chemical Genomics Center [NCGC]
# National Institutes of Environmental Health Sciences [NIEHS]
# National Toxicology Program [NTP]
# Mitochondrial membrane potential (MMP), one of the parameters for mitochondrial function, is generated by mitochondrial electron transport chain that creates an electrochemical gradient by a series of redox reactions. This gradient drives the synthesis of ATP, a crucial molecule for various cellular processes. Measuring MMP in living cells is commonly used to assess the effect of chemicals on mitochondrial function. […] The dye accumulates in the mitochondria of healthy cells as aggregates, with red fluorescence. The mitochondrial potential collapses and the dye can no longer accumulate in the mitochondria and remains in the cytoplasm in monomers, with green fluorescence.
# 2,000 HepG2 cells in 5 uL/well were dispensed into black, clear-bottom 1536-well plates using a Multidrop Combi (Thermo Scientific) dispenser. The assay plates were incubated overnight at 37C to allow cells to attach to the wells, followed by the transfer of 23 nL compound or DMSO vehicle by a pin tool (Kalypsys). The plates were incubated for 5 hr at 37C and 5% CO2, followed by the addition of 5 uL of 2X Mito-MPS dye (BD Biosciences) into each well using Flying Reagent Dispenser (Aurora Discovery) and then following 30 min incubation at 37C. Fluorescence intensity (490nm excitation and 535nm emission for monomers; and 540nm excitation and 590nm emissions for aggregates) was measured using an Envision plate reader.
# Potency is read from the fitted curve at half-maximal effect.
row,SMILES,Potency
1,C[C@]12CCC(=O)C=C1CC[C@@H]1[C@@H]2CC[C@]2(C)C(=O)CC[C@@H]12,inactive
2,Clc1ccc(C(c2ccc(Cl)cc2)C(Cl)(Cl)Cl)cc1,inactive
3,CC(C)c1cccc(C(C)C)c1O,inactive
4,C[C@]1(O)CC[C@H]2[C@@H]3CCC4=CC(=O)CC[C@]4(C)[C@@]3(F)[C@@H](O)C[C@@]21C,inactive
5,CCOC(=O)CC(SP(=S)(OC)OC)C(=O)OCC (stereo unspecified),inactive
6,CN1C[C@H](C(=O)N[C@]2(C)O[C@@]3(O)[C@@H]4CCCN4C(=O)[C@H](Cc4ccccc4)N3C2=O)C=C2c3cccc4[nH]cc(c34)C[C@H]21,11.9 µM (active)
7,NCCc1ccc(O)cc1,inactive
8,COP(=S)(OC)Oc1ccc(SC)c(C)c1,inactive
9,COC(=O)C(c1ccccc1)C1CCCCN1 (stereo unspecified),inactive
10,COc1cc(OC)c(OC)cc1C=O,inactive
11,CCCC(C)(COC(N)=O)COC(N)=O,inactive
